Experimental findings from PubChem BioAssay (NCATS) are described below.

The structures appear in SMILES notation. Where “and” joins values, the source holds several entries; their conditions need not be identical. Identical values can stand only once. Results filed as inconclusive are left out. Calls of active or inactive are those of the source. Calls follow the shape of the dose curve; as a rule, active = well fitted curve in the direction sought with a large enough effect; inconclusive = small, poorly fitted or top-dose-only effect, or another doubt; inactive = no such curve, though single readings can be large; an effect the other way counts as inactive or inconclusive. Where a SMILES comes first, the peptide text is derived from it. [ ]: non-standard residue; d: D form. pGlu = O=C1CC[C@@H](C(=O)O)N1; Thz = O=C(O)[C@@H]1CSCN1
% is scaled to controls: 0 for no effect and ±100 for the full control effect.

The first experiment can be described thus: qHTS Assay for Identifying Gametocytocidal Compounds (AID 743244).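 Also: actives lower the fluorescent signal which means gametocytes are killed.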 The note with it: P. falciparum 3D7 stage III-V gametocytes, alamarBlue, 72 h; max response: active compounds read low. The method, boiled down: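 In this qHTS viability screen, late-stage 3D7 gametocytes are incubated with compound for 72 h, then with alamarBlue for 24 h; reduced resorufin fluorescence marks killing.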
A general note: qHTS replaces the single test concentration by a dilution series.
As to `O=C(/C=C/c1ccccc1)NCCO`, the max response is 7.68% (inactive).

Consider `Cc1[nH]cnc1CN1CCc2c(c3ccccc3n2C)C1=O`, for which the max response was -6.58% (inactive).

Turning to `COC(=O)C1=C(C)NC(C)=C(C(=O)OCC(C)=O)C1c1ccccc1[N+](=O)[O-]` (stereo not given), the max response was 14.8% (inactive).

Turning to `COc1cc2c3cc1Oc1cc(ccc1O)C[C@@H]1c4c(cc(OC)c(O)c4Oc4ccc(cc4)C[C@@H]3N(C)CC2)CC[N+]1(C)C`, the max response is 1.34% (inactive). `COC(=O)[C@H]1[C@H]2C[C@@H]3c4[nH]c5cc(OC)ccc5c4CCN3C[C@H]2C[C@@H](OC(=O)/C=C/c2cc(OC)c(OC)c(OC)c2)[C@@H]1OC`: the max response is -0.068% (inactive). Same read-out and setting: then `CN(C)[C@@H]1C(=O)C(C(=O)NCN2CCCC2)=C(O)[C@@]2(O)C(=O)C3=C(O)c4c(O)cccc4[C@@](C)(O)C3C[C@@H]12` (stereo not given in full), with 6.22% (inactive) and 1.93% (inactive). On the same count and under the same terms, then `CN1CCN(c2cc3c(nn2)Oc2ccccc2N3C)CC1`, with -7.02% (inactive); and `Nc1c(CC(=O)O)cccc1C(=O)c1ccc(Br)cc1`, with 4.37% (inactive).

In the case of `C/C(=N\O)c1ccc(OCC(=O)N2CCCCC2)cc1`, the max response is 0.0539% (inactive). As to `COc1cc(CNC(=O)CCCC/C=C/C(C)C)ccc1O`, the max response was 10.1% (inactive). On the same count and under the same terms, then `O=c1cc(-c2ccccc2)oc2ccccc12`, with 7.39% (inactive); and `CCCCCCOc1ccccc1C(N)=O`, with -0.639% (inactive); and `CC(C(=O)O)c1ccc(C(=O)c2ccccc2)s1` (stereo not given), with -0.0039% (inactive). Same read-out and setting: then `CN(C)CCn1nnnc1SCC1=C(C(=O)O)N2C(=O)[C@@H](NC(=O)Cc3csc(N)n3)[C@H]2SC1`, with 19.2% (inactive). With `N=C(N)N`, the max response is -3.24% (inactive).

For `O=c1[nH]c2ccccc2n1CCCN1CCN(C(c2ccccc2)c2ccccc2)CC1`, the max response was 14.5% (inactive). On the same count and under the same terms, then `Cc1c(C(=O)O)c(O)cc2c1C(=O)c1c(O)c([C@@H]3O[C@H](CO)[C@@H](O)[C@H](O)[C@H]3O)c(O)c(O)c1C2=O`, with -1.02% (inactive). The same measure, in the same setting: then `CC(C(=O)O)c1ccc2c(c1)[nH]c1ccc(Cl)cc12` (stereo not given), with 3.15% (inactive); and `Nc1ccc([N+](=O)[O-])cc1O`, with -2.68% (inactive); and `CC1(C)S[C@@H]2[C@H](NC(=O)[C@H](N)c3ccc(O)cc3)C(=O)N2[C@H]1C(=O)O`, with 4.64% (inactive) and 10.7% (inactive). The same measure, in the same setting: then `O=C1CC[C@@H](C(=O)N2CSC[C@H]2C(=O)O)N1` ([pGlu]-[Thz]-OH), with 5.51% (inactive).

Regarding `CC[C@H]1OC(=O)[C@H](C)C(=O)[C@H](C)[C@@H](O[C@@H]2O[C@H](C)C[C@H](N(C)C)[C@H]2O)[C@](C)(OC)C[C@@H](C)C(=O)[C@H](C)[C@H]2N(CCCCn3cnc(-c4cccnc4)c3)C(=O)O[C@]12C`, the max response was -5.82% (inactive) and 15.9% (inactive).

Turning to `O=C(O)Cc1cccc(-c2cc(CCCCCCc3ccc(O[C@H]4O[C@H](CO)[C@@H](O)[C@H](O)[C@@H]4O)c(-c4cccc(CC(=O)O)c4)c3)ccc2O[C@H]2O[C@H](CO)[C@@H](O)[C@H](O)[C@@H]2O)c1`, the max response is 36.1% (inactive). With `c1ccc(CCNc2nc(-c3ccccc3)cs2)cc1`, the max response is -4.46% (inactive).

Another experiment in a line: qHTS assay for cell viability of HEK293 cells (AID 743288). Also: nearly all actives have a fitted effect of over 50% in size. As to conditions: ATP luminescence (CellTiter-Glo), 18 h; max response: active compounds read low. The gist of the method: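 Viable-cell counts were inferred from luciferase-based ATP content in HEK293 cells seeded at 2,000/well, pre-incubated ≥5 h, then dosed with DMSO-solubilised compounds for 18 h at 37 C.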
`COc1cc(CNC(=O)CCCC/C=C/C(C)C)ccc1O`: the max response is -3.17% (inactive) and -17.3% (inactive). On the same count and under the same terms, then `O=c1cc(-c2ccccc2)oc2ccccc12`, with -12.4% (inactive) and -11.5% (inactive); and `Nc1ccc([N+](=O)[O-])cc1O`, with 3.96% (inactive) and 2.89% (inactive).

The nature of another experiment: qHTS assay for cell viability of the p53RE-bla HCT-116 cell line (AID 743292). Also: nearly all actives have a fitted effect of over 55% in size. As to conditions: p53RE-bla HCT-116 viability, ATP luminescence, 16 h; series mostly up to 95 µM. The method, boiled down: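 ATP-based luminescent viability (CellTiter-Glo, 30 min RT) after 16 h compound treatment at 37 C of p53RE-bla HCT-116 cells, seeded at 4,000 cells/well and rested 5 h before dosing.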
With `COc1cc(CNC(=O)CCCC/C=C/C(C)C)ccc1O`, the Potency entry was “inactive”. Same read-out and setting: then `O=c1cc(-c2ccccc2)oc2ccccc12`, with “inactive”; and `Nc1ccc([N+](=O)[O-])cc1O`, with “inactive”.
